Screen size: about 310,000 compounds; about 18,000 (5.8%) were called active. About 22% were inconclusive and are not listed. Only a selection was taken, and actives are over-represented in it overall. Unmarked numbers belong to inactive results. Calls follow the shape of the dose curve; as a rule, active = well fitted inhibition curve with a large enough effect; inconclusive = small, poorly fitted or top-dose-only effect, or another doubt; inactive = no such curve, though single readings can be large or run the other way.
assay: Primary qHTS for delayed death inhibitors of the malarial parasite plastid, 48 hour incubation; conditions: P. falciparum luciferase growth in erythrocytes; series mostly up to 28.7 µM; activity change, negative = inhibition: at the top concentration
Outline: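 First compound was added to culture medium, then infected red cells at 0.1% parasitemia and 2% hematocrit (final). After incubation at 37 C under 5% CO2, luciferase detection reagent was dispensed and light output recorded.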
% is scaled to controls: 0 for no effect and ±100 for the full control effect; potency is read from the fitted curve at half-maximal effect.

Structure (SMILES)	activity change, negative = inhibition	Potency
COc1cccc(OCc2cc(C(=O)N3CCN(C(=O)c4ccco4)CC3)no2)c1	-6.87%	
O=C(Nc1ccccc1)c1ccco1	60.9%	
Cc1cc(C)cc(C(=O)NC(CC(N)=O)c2ccc(N3CCC(N4CCCCC4)CC3)c([N+](=O)[O-])c2)c1 (stereo not drawn)	-1.82%	
COc1cc(-c2noc(C3CCCN(S(=O)(=O)c4cccc(Cl)c4)C3)n2)cc(OC)c1OC (stereo not drawn)		13.1 µM (active)
O=C(CN1CCOCC1)Nc1cc(Cl)ccc1Cl	12.8%	
COc1ccc(C(CC(=O)N2CCN(c3ccccc3)CC2)c2c(O)cc(OC)cc2OC)cc1 (stereo not drawn)		10.4 µM (active)
CC(C)(C)NC(=O)C(c1ccncc1)N(C(=O)CNC(=O)c1ccco1)c1ccc2c(c1)OCO2 (stereo not drawn)	2.89%	
Cc1cccn2c(=O)c3cc(C(=O)NCC4CCCO4)c(=N)n(Cc4ccc(F)cc4)c3nc12 (stereo not drawn)		9.28 µM (active)
CC(C)CN(CC(C)C)C(=O)CN1c2cccc3cccc(c23)S1(=O)=O	9.64%	
CCOC(=O)c1ccc(NC(=O)C2CC(=O)N(c3ccc4c(c3)OCCO4)C2)cc1 (stereo not drawn)	-24.2%	
O=C(CNC(=O)c1cccnc1)N/N=C/c1cccnc1	2.56% [at 0.00184 µM]	
O=C(CN1CCN(S(=O)(=O)c2ccc(Br)cc2)CC1)Nc1ccccc1C(=O)c1ccccc1		13.1 µM (active)
Cc1cc(NC(=O)COc2ccccc2C#N)no1	209%	
CCC(=O)NCCc1nc2ccccc2n1CC	2.61%	
O=C(CSc1n[nH]c(-c2cccs2)n1)N1CCCCC1	25.1%	
COc1ccc(NC(=O)C2CCN(S(=O)(=O)c3ccc4[nH]c(=O)oc4c3)CC2)c(OC)c1	-16.8%	
COc1cccc(C(C(=O)NC2CCCC2)N(C(=O)c2ccco2)c2cccc(C(C)=O)c2)c1OC (stereo not drawn)		1.85 µM (active)
CC[C@H]1CN2CCc3cc(OC)c(OC)cc3[C@@H]2C[C@@H]1C[C@H]1NCCc2cc(OC)c(OC)cc21		0.0828 µM (active)
CCSc1nsc(NC(=O)Nc2ccccc2OC)n1	28.3%	
COCc1cc(=O)n2[nH]c(C)c(-c3ccccc3)c2n1	-9.29%	
CCCNC(=O)CCc1c(C)nc2c(c(C)nn2-c2ccccc2)c1C	-29.5%	
O=C(c1ccc(OC2CCN(C/C=C/c3ccc(F)cc3)CC2)cc1)N1CCCCC1		11.7 µM (active)
CC1CCc2sc(C(=O)NCC(c3ccco3)N3CCCCC3)cc2C1 (stereo not drawn)		7.38 µM (active)
COc1ccc(NC(=O)Cn2nnc(C(=O)NCCc3ccc(OC)c(OC)c3)c2N)cc1	-10.4%	
CC(C)(C)c1nc(NCC2CCCO2)c2nnn(Cc3ccccc3)c2n1 (stereo not drawn)	-0.298%	
CN(C)S(=O)(=O)c1ccc(N2CCCC2)c(C(=O)NCc2ccccc2)c1	-7.21%	
COc1ccc(/C=C2\SC(=O)N(CCC(=O)NC3CCS(=O)(=O)C3)C2=O)cc1 (stereo not drawn)	106%	

Structure (SMILES)	activity change, negative = inhibition	Potency
O=C(CSc1nn(-c2ccc(F)cc2)c(=S)s1)NC1CCS(=O)(=O)C1 (stereo not drawn)	-19.4%	
COc1ccc(CNCCCO)cc1OC	3.57%	
c1ccc(C(c2ccccc2)N2CCN(Cc3nnnn3C3CCCCC3)CC2)cc1		8.28 µM (active)
CC(NC(=O)COc1cccnc1[N+](=O)[O-])c1ccc(Cl)cc1Cl (stereo not drawn)	-9.92%	
COc1cccc(C(=O)N2CCCC(CCC(=O)NCc3ccc(F)c(F)c3)C2)c1 (stereo not drawn)	-0.317%	
NC(=O)COC(=O)/C=C/c1ccc2ccccc2n1	0%	
CCOc1ccc2nc(N(CCN(C)C)C(=O)c3ccc4ccccc4c3)sc2c1	18.6%	
O=C(O)CCn1c(Cc2ccccc2)nc2ccccc21	-1.94%	
CC(C)c1nc2cc(C(=O)NC(C)c3cnn(C)c3)ccc2o1 (stereo not drawn)	18.1%	
COc1ccc(NC(=O)COC(=O)Cn2c(C)nc3ccccc32)cc1OC	9.03%	
CCc1cc2c(NC(Cc3ccccc3)C(=O)O)ncnc2s1 (stereo not drawn)	-1.44%	
CC(C)Cn1c(N)c(C(=O)COC(=O)C2CCCN2C(=O)c2cccs2)c(=O)n(C)c1=O (stereo not drawn)	8.16%	
COc1ccc(S(=O)(=O)N2CCC(C(=O)N3CCc4ccccc4C3)CC2)cc1OC	-23.1%	
CCOCCn1c(-c2ccccc2)nc2ccccc21	0.39%	
Cc1cccc(C)c1NC(=O)COC(=O)c1ccccc1O	11.5%	
COc1cccc(-c2cc(C(=O)N3CCN(c4ccccc4OC)CC3)no2)c1	-0.672%	
CCc1ccccc1NC(=S)Nc1cc(OC)c(NC(=O)C(C)C)cc1OC	-5.66%	
O=C1c2oc3ccc(Br)cc3c(=O)c2C(c2cccc(F)c2)N1CCO (stereo not drawn)	-24.2%	
CC(=O)Nc1nc(C)c(-c2csc(Nc3ccc(S(N)(=O)=O)cc3)n2)s1	5.4%	
Cc1nc2ccccc2n1CC(O)c1ccccc1 (stereo not drawn)	0.0018%	
Cc1nn(CC(=O)NC2CCCCC2)c(=O)c2cccn12	29.8%	
O=C(CCl)Nc1cccc(CP(=O)(c2ccccc2)c2ccccc2)c1		10.4 µM (active)
COc1ccccc1OCC(=O)Nc1c2c(nn1-c1ccc(F)cc1)CS(=O)(=O)C2		10.4 µM (active)
COc1ccccc1C(=O)COC(=O)CSCC(=O)Nc1cc(C)on1	37.2%	
CCOc1ccc(CN(C)C(=O)c2ccc(=O)[nH]c2)cc1	-2.06%	
CC(C)CN(C(=O)CSc1ncnc2sccc12)C1CCS(=O)(=O)C1 (stereo not drawn)	-15.5%	
